Source: PubChem BioAssay (National Center for Advancing Translational Sciences (NCATS))
This is one part of a sample in which hits are shown more often than they occur.
NPSR antagonist – qHTS Assay for Antagonists of the Neuropeptide S Receptor: cAMP Signal Transduction; 1% of 220,000 active; CHO-NPSR cells, cAMP TR-FRET, antagonist mode; Q6W5P4; AID 1461, 2008; Potency, µM (titrated, usually from 38.3 µM), without a hit: at the top dose activity change, negative = inhibition, actives largely listed as inhibitors; note: potency is the fitted concentration of half-maximal effect; nearly all actives have a fitted effect of over 50% in size
Target sequence (Q6W5P4 whole entry, looked up): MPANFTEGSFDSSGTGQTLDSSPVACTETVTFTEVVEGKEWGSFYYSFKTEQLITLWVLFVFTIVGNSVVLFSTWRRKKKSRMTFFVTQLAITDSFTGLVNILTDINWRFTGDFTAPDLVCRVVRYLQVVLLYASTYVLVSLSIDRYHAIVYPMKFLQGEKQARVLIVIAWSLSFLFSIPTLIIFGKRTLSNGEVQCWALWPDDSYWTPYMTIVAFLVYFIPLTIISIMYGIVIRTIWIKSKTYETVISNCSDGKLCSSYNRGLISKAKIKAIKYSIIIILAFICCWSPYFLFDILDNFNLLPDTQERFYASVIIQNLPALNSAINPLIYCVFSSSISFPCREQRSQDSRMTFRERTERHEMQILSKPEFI
IMPase Li inh – qHTS Assay for Identifying the Cell-Membrane Permeable IMPase Inhibitors: Potentiation with Lithium. AID 1457, 2008. 0.35% of 210,000 active. Potency, µM (titrated, usually from 59.4 µM), for the others: at the top dose activity, negative = IMPase inhibition, hits mostly inhibitors. CHO-M1 cells, IP1 TR-FRET (IP-One), carbachol + lithium;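 note: IP1 builds up when IMPase is blocked and the TR-FRET signal falls; potency is the fitted concentration of half-maximal effect; plate controls were basal vehicle for no effect and high inhibitor control for full effect; nearly all actives have a fitted effect of over 50% in size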
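Lithium-sensitised IP1 accumulation assay; M1-expressing CHO cells treated 30 min at 37C with compound. Competitive antibody detection by time-resolved FRET followed a 10 min room-temperature lysis step.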
IMPase cell inh – qHTS Assay for Identifying the Cell-Membrane Permeable IMPase Inhibitors | Inositol monophosphatase 1 (Rattus norvegicus), P97697 | CHO-M1 cells, IP1 accumulation, HTRF TR-FRET ratio | inhibition (IP1 accumulation), % at 46.1 µM | 120,000 tested, under 10 active; active = well fitted curve in the direction sought with a large enough effect in the signal ratio, not every such curve was filed as active; inconclusive = small, poorly fitted or top-dose-only effect, or a change in a side signal; inactive = no such curve, though single readings can be large or run the other way; the % refers to the signal ratio;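 note: cells stimulated with carbachol in lithium chloride buffer; plate controls were DMSO basal wells for no effect and reference inhibitor wells for full effect; higher means more IMPase inhibition seen as more IP1 and lower FRET ratio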
Target sequence (P97697 whole entry, looked up): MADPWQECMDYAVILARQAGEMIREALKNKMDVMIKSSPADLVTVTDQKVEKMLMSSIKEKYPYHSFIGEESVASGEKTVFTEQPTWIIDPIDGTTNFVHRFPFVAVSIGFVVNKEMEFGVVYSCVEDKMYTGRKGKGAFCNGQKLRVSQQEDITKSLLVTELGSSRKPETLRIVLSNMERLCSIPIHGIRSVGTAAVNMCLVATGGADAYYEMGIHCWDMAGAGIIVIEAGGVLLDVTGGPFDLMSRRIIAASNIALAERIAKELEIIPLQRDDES
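In this qHTS, compounds (final up to 46 uM) act on CHO-M1 cells that are then activated through the M1 receptor with carbachol, in pH 7.4 buffer containing 50 mM LiCl, for 30 min. IP1 accumulation is quantified by the IP-One immunoassay.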
Numbers without * were called inactive; [ ] = dose if it differs, or a comment. Unless noted, calls come from the whole dose curve; as a rule, active = well fitted curve in the direction sought with a large enough effect; inconclusive = small, poorly fitted or top-dose-only effect, or another doubt; inactive = no such curve, though single readings can be large; an effect the other way counts as inactive or inconclusive. Unless noted, % is set by controls: 0 for no effect and ±100 for the full control effect.

Screening COCCn1c(=O)c(-c2ccc(F)cc2)nc2cnc(OC)nc21 returned IMPase Li inh 0%.
For Cn1cc(/C=C2\SC(=O)NC2=S)c2ccccc21 the results were NPSR antagonist -39% and IMPase Li inh 11%.
Screening CCCCC(=O)N(Cc1ccc(-c2ccccc2-c2nn[nH]n2)cc1)C(C(=O)O)C(C)C (centres undefined) returned IMPase Li inh 21%.
For O=[N+]([O-])c1ccc(-c2nc(-c3ccc(F)cc3)c(-c3ccncc3)[nH]2)cc1 the results were NPSR antagonist 7.9µM*, IMPase Li inh 21% and IMPase cell inh 1.
For O=C1c2cccc3c([N+](=O)[O-])ccc(c23)C(=O)N1c1ccccn1 the results were NPSR antagonist inconclusive, IMPase Li inh 41%[38.3 µM] and IMPase cell inh inconclusive.
For O=C(CCNc1ccc(Br)cc1)c1cccc([N+](=O)[O-])c1 the results were NPSR antagonist -16% and IMPase Li inh -4%.
For Cc1ccc(-c2cc(-c3ccccc3)c3c(N)c(S(C)(=O)=O)sc3n2)cc1 the results were NPSR antagonist -4%[46.1 µM], IMPase Li inh 10µM* and IMPase cell inh -23.
Screening CC(C)=CC[C@@H](O)C1=CC(=O)c2c(O)ccc(O)c2C1=O returned IMPase Li inh 98%.
Screening CCOC(=O)CN1C(=O)C(Sc2n[nH]c(-c3ccc(O)cc3)n2)CCc2ccccc21 (centres undefined) returned NPSR antagonist -24%[46.1 µM], IMPase Li inh 9%[38.3 µM] and IMPase cell inh 1.
CC(C)(C)c1ccc(CN2N=Nc3ccccc3S2(=O)=O)cc1 was read as NPSR antagonist 10µM*, IMPase Li inh 25%[38.3 µM] and IMPase cell inh 2.
CCNc1nc(NC(C)C)nc(N(C#N)CCOc2ccc(Cl)cc2Cl)n1 was read as NPSR antagonist 10µM*, IMPase Li inh 35%[38.3 µM] and IMPase cell inh 8.
CSc1nc(N)c2ncn([C@@H]3O[C@@H](COP(=O)(O)OP(=O)(O)O)[C@@H](O)[C@H]3O)c2n1 was read as IMPase cell inh -3.
Screening Cn1c(=O)c(-c2ccc(F)c(F)c2)nc2cncnc21 returned IMPase Li inh 6%.
`CCC1=C2CC[C@H]3C(=O)N(C)C(=O)[C@H]3[C@H]2[C@@]2(C)C(=O)N(CC3CC3)C(=O)N2C1=O` gave IMPase Li inh -4%.
`COc1ccc(NS(=O)(=O)c2cc(NC(=O)C3CCCO3)ccc2N2CCCC2)cc1` (centres undefined) gave NPSR antagonist -46% and IMPase Li inh 12%.
Screening C[C@@H](Cc1ccccc1)Nc1ncnc2c1ncn2[C@@H]1O[C@@H](CO)[C@H](O)[C@@H]1O returned IMPase cell inh 0.
`COc1ccccc1CCNC(=O)c1cc(-c2ccccn2)nc2ccc(Br)cc12` gave NPSR antagonist inconclusive and IMPase Li inh 13µM*.
For O=C1N=C(N2CCOCC2)SC1=C1CCCCC1 the results were NPSR antagonist -5%[46.1 µM], IMPase Li inh 23%[38.3 µM] and IMPase cell inh -4.
`Cc1ccc(Cn2ncc(Cl)c(Cl)c2=O)cc1` gave NPSR antagonist -47% and IMPase Li inh 0%.
Cc1c(C(=O)O)cccc1-n1c(C)cc(/C=N/Nc2ccc([N+](=O)[O-])cn2)c1C was read as NPSR antagonist 10µM*.
`N=C(N)[C@H](N=Nc1ccccc1)C(N)=O` gave IMPase Li inh 4%.
For C=CCOC(=O)N[C@H](C[N+](=O)[O-])c1ccccc1 the results were IMPase Li inh 15%.
Screening O=C(c1cc(-c2ccncc2)nc2ccc(Br)cc12)N1CCN(c2ccccn2)CC1 returned NPSR antagonist inconclusive, IMPase Li inh -7%[38.3 µM] and IMPase cell inh 2.
NC(=O)c1ccsc1NC(=O)C1CCCN1S(=O)(=O)c1ccc(Cl)cc1 (centres undefined) was read as NPSR antagonist -21%[46.1 µM], IMPase Li inh 13%[38.3 µM] and IMPase cell inh 0.
`CC(C)NC(=O)N1CCC2(CC1)CCN(C(=O)c1cc(C(F)(F)F)cc(C(F)(F)F)c1)CC2` gave IMPase Li inh -6%.
`O=C(Cc1cccs1)NCCSc1c(-c2ccc(Cl)cc2)[nH]c2ccccc12` gave NPSR antagonist 10µM* and IMPase Li inh 5%.
Cc1ccccc1NC1=CC(=O)CC(C)(C)C1 was read as NPSR antagonist -4%[46.1 µM], IMPase Li inh 2% and IMPase cell inh 4.
Screening COc1ccc(-c2nc(-c3ccccn3)ncc2S(C)(=O)=O)cc1 returned NPSR antagonist 3% and IMPase Li inh -10%.
Screening CCOc1ccc(C(=O)Nc2cc(C)c3c(=O)oc4ccccc4c3n2)cc1 returned NPSR antagonist inconclusive, IMPase Li inh 13µM* and IMPase cell inh -3.
`CCCCS(=O)(=O)/C=C\C=C/S(=O)(=O)CCCC` gave NPSR antagonist 5µM*, IMPase Li inh 19% and IMPase cell inh 9.
Screening CN(C)c1ncc2nc(-c3ccc(F)cc3)c(=O)n(Cc3cccs3)c2n1 returned IMPase Li inh -3%.
Screening CNc1ncnc2c1ncn2[C@H]1C[C@@H](OP(=O)(O)O)[C@H](COP(=O)(O)O)O1 returned IMPase cell inh -2.
COc1ccc(N2C(=O)CC(Sc3nnc(-c4ccccc4)o3)C2=O)cc1 (centres undefined) was read as NPSR antagonist inconclusive, IMPase Li inh 8.9µM* and IMPase cell inh inconclusive.
For CN1Cc2c(N3CCOCC3)nc3sc(C(=O)c4ccccc4)c(N)c3c2CC1(C)C the results were NPSR antagonist 13µM*.
`O=c1[nH]c2c(s1)C(c1cccnc1)C1C3CCC(C3)C1S2` (centres undefined) gave NPSR antagonist 4%.
For Cc1ccccc1-c1ccc2ncnc(N3CCOCC3)c2c1 the results were IMPase Li inh 14%.
CC(C)c1nc(CN(C)C(=O)N[C@H](C(=O)N[C@@H](Cc2ccccc2)C[C@H](O)[C@H](Cc2ccccc2)NC(=O)OCc2cncs2)C(C)C)cs1 was read as NPSR antagonist 13µM* and IMPase Li inh 10%.
`ClC1=C(Cl)C(Cl)(Cl)C(Cl)=C1Cl` gave IMPase Li inh 14%.
CNc1sc(C(=O)c2ccccc2F)c(N)c1-c1nc2ccccc2s1 was read as NPSR antagonist 4µM*, IMPase Li inh 51%[38.3 µM] and IMPase cell inh 9.
Cc1cc([N+](=O)[O-])nn1Cc1ccc(C(=O)N/N=C/c2ccc(N(C)C)cc2)cc1 was read as NPSR antagonist 47%.
Screening Cc1ccc(/C(O)=C2\C(=O)C(=O)N(c3cc(C)on3)C2c2cccc(Br)c2)cc1 (centres undefined) returned NPSR antagonist -15%[46.1 µM], IMPase Li inh inconclusive and IMPase cell inh -10.
`Cc1ccc(C#N)c(SCC(=O)Nc2nccs2)n1` gave NPSR antagonist inconclusive and IMPase Li inh 13µM*.
FC(F)(F)c1cc(-c2ccccc2)nc(N2CCCCCC2)n1 was read as NPSR antagonist -1%[46.1 µM], IMPase Li inh 37%[38.3 µM] and IMPase cell inh -3.
Cc1cc(NC(=O)c2ccccc2)nc2c1c(=O)oc1ccccc12 was read as NPSR antagonist -13% and IMPase Li inh 0%.
CSc1cnn(-c2ccccc2)c(=O)c1SC was read as NPSR antagonist inconclusive, IMPase Li inh 11µM* and IMPase cell inh inconclusive.
`CCCCSc1nc2c(cnn2-c2ccccc2)c(=O)n1N` gave NPSR antagonist -16% and IMPase Li inh 10%.
